Data taken from PubChem BioAssay (NCATS).
The source made the active and inactive calls. Calls follow the shape of the dose curve; as a rule, active = well fitted curve in the direction sought with a large enough effect; inconclusive = small, poorly fitted or top-dose-only effect, or another doubt; inactive = no such curve, though single readings can be large; an effect the other way counts as inactive or inconclusive.

Target: alpha-glucosidase (Oryza sativa, rice) (UniProt Q653V4)
Experiment: Counterscreen for Glucocerebrosidase Inhibitors: qHTS Assay for Rice alpha-Glucosidase at pH 5.0 (AID 997)
Conditions: rice alpha-glucosidase enzyme activity; series mostly up to 76.9 µM
Procedure, shortened: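 Endpoint fluorogenic assay at pH 5.0: compounds (0.7 nM to 77 uM) titrated against 4 nM rice enzyme and 400 uM 4-MU-alpha-glucoside for 20 min at room temperature; NaOH/glycine stop, read ex 365/em 440 nm, Hill-fitted AC50.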

Compound	outcome
CCN1C[C@]2(C)CC[C@@H](O)[C@]34[C@@H]5CC6[C@@H](OC)C[C@@](O)([C@H]5[C@@H]6O)[C@@H](C[C@@H]23)[C@H]14	inactive
C=CCN1C[C@@H](C)N([C@H](c2ccc(C(=O)N(CC)CC)cc2)c2cccc(OC)c2)C[C@H]1C	inactive
CCCN1CCc2cccc3c2[C@@H]1Cc1ccc(O)c(O)c1-3	inactive
NC(N)=Nc1ccc2[nH]c3c(c2c1)C[C@]1(O)[C@@H]2Cc4ccc(O)c5c4[C@]1(CCN2CC1CC1)[C@H]3O5	inactive
C[C@H](N[C@@H](C)CCc1ccccc1)[C@H](O)c1ccc(O)cc1	inactive
CCCC[N+]1(C)[C@@H]2CC(OC(=O)[C@@H](CO)c3ccccc3)C[C@H]1[C@H]1O[C@H]12 (stereo not given in full)	inactive
CC(C)(C)NC[C@H](O)c1ccccc1Cl	inactive
C=CCN1CCc2cccc3c2[C@@H]1Cc1ccc(O)c(O)c1-3	inactive

Target: Alpha-galactosidase (Coffea arabica) (UniProt Q42656)
Experiment: Counterscreen for Glucocerebrosidase Inhibitors: qHTS Assay for Coffee Bean alpha-Galactosidase at pH 5.9 (AID 998)
Conditions: coffee bean alpha-galactosidase enzyme assay; series mostly up to 76.9 µM
Procedure, shortened: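 In 50 mM citric acid pH 5.9 with 0.005% Tween-20, coffee bean enzyme hydrolyses 80 uM 4-MU alpha-D-galactopyranoside over 20 min at RT. Activity is normalized to controls; AC50 comes from Hill-modelled concentration-response data.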

Chain of Alpha-galactosidase (Coffea arabica) (Q42656 whole entry, looked up): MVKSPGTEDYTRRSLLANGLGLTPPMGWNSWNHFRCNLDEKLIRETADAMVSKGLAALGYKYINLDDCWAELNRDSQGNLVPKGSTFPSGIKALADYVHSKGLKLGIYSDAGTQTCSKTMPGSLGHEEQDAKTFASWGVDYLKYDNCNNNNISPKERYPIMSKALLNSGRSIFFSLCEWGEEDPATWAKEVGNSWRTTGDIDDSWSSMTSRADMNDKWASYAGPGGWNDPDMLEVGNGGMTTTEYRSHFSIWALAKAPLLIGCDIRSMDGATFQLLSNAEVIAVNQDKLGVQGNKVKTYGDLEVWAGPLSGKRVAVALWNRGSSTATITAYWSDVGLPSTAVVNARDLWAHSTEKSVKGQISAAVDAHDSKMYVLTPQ

Compound	outcome
CCN1C[C@]2(C)CC[C@@H](O)[C@]34[C@@H]5CC6[C@@H](OC)C[C@@](O)([C@H]5[C@@H]6O)[C@@H](C[C@@H]23)[C@H]14	inactive
C=CCN1C[C@@H](C)N([C@H](c2ccc(C(=O)N(CC)CC)cc2)c2cccc(OC)c2)C[C@H]1C	inactive
CCCN1CCc2cccc3c2[C@@H]1Cc1ccc(O)c(O)c1-3	inactive
C[C@H](N[C@@H](C)CCc1ccccc1)[C@H](O)c1ccc(O)cc1	inactive
CCCC[N+]1(C)[C@@H]2CC(OC(=O)[C@@H](CO)c3ccccc3)C[C@H]1[C@H]1O[C@H]12 (stereo not given in full)	inactive
CC(C)(C)NC[C@H](O)c1ccccc1Cl	inactive
C=CCN1CCc2cccc3c2[C@@H]1Cc1ccc(O)c(O)c1-3	inactive
